Several values for one entry are separate records, joined by “and”; a condition that tells them apart may be missing. Identical values can stand only once. Results filed as inconclusive are left out. Some structures have more than one record in an assay (separate samples or runs), and their calls can disagree. Activity calls are given as the source filed them. Unless noted, the call rests on the fitted dose curve; in most records, active means well fitted curve in the direction sought with a large enough effect; inconclusive means small, poorly fitted or top-dose-only effect, or another doubt; inactive means no such curve, though single readings can be large; an effect the other way counts as inactive or inconclusive.
Columns and labels:
[1] = molecular target: Voltage-gated inwardly rectifying potassium channel KCNH2 (Homo sapiens) (UniProt Q12809); experiment: qHTS Assay for Small Molecule Inhibitors of the Human hERG Channel Activity (AID 588834);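 further: lower thallium flux fluorescence means stronger hERG block; nearly all actives have a fitted effect of over 50% in size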
Summary of the method: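 U2OS cells transduced with hERG via BacMam (MOI ~100), plated 2000/well, loaded with FluxOR thallium dye, compound ~10 min, then stimulation buffer; fluorescence decrease read kinetically; AC50 from Hill fits.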

[2] = molecular target: Luciferin 4-monooxygenase (Photinus pyralis) (UniProt P08659); experiment: Biochemical firefly luciferase enzyme assay for NPC (AID 624030); further: nearly all actives have a fitted effect of over 70% in size
Summary of the method: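 Counter-screen for direct inhibition of the luciferase enzyme by approved-drug library compounds, run at 10 nM enzyme in 50 mM Tris acetate (final). Luminescence was read within 5 min of enzyme-buffer addition and normalized to PTC124 versus DMSO (0%).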

[3] = S16 Schwann cell viability assay (CellTiter-Glo assay) (AID 624031); further: nearly all actives have a fitted effect of over 70% in size
Summary of the method: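 This viability control uses native rat S16 Schwann cells grown in DMEM plus 10% FBS. After a 24 h compound treatment at 37 °C, CellTiter-Glo luminescence reports ATP content, scaled against DMSO-treated and cell-free wells.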

[4] = S16 Schwann cell PMP22 intronic element firefly luciferase assay (AID 624032); further: nearly all actives have a fitted effect of over 30% in size
Summary of the method: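 Rat S16 Schwann cells stably carrying a PMP22 intronic element-driven Fluc reporter were seeded overnight, then exposed to compounds for 24 h at 37 °C. Luminescence was normalized to PTC124 (positive control) and DMSO (0% activity).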

[5] = molecular target: Glutaminase kidney isoform, mitochondrial (Homo sapiens) (UniProt O94925); experiment: qHTS for Inhibitors of Glutaminase (GLS): LOPAC Validation (AID 624146); further: nearly all actives have a fitted effect of over 60% in size
Summary of the method: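 Coupled fluorescence readout: glutamate oxidase/HRP/Amplex Red detect glutamate formed by hKGA from L-glutamine (1 mM solution added). Buffer 45 mM KH2PO4 pH 8.2, 0.02% Tween-20; reads at t0 and 30 min RT.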

[6] = qHTS of Trypanosoma Brucei Inhibitors: LOPAC Validation (AID 624147)
Summary of the method: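 Screened from lowest to highest concentration, compounds were pinned into TbPYK/substrate mixtures, and ADP (130 uM final) was added. Plates sat at room temperature for 45 min prior to Kinase-Glo Plus detection by luminescence.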

[7] = S16 Schwann cell PMP22 intronic element beta-lactamase assay (AID 624044; calls by dose curve; further: nearly all actives have a fitted effect of over 15% in size)
Summary of the method: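 Rat S16 Schwann cells with beta-Lac driven by a PMP22 intronic element, compound-treated 24 h at 37 °C. LiveBLAzer FRET B/G read: 460 nm normalized to potassium clavulanate vs DMSO; 535 nm FRET as viability; concentration-effect curves classified.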

Measured: Potency
Potency means the concentration at half of the fitted maximal effect.

Sequence of Voltage-gated inwardly rectifying potassium channel KCNH2 (Homo sapiens) (Q12809 whole entry, looked up): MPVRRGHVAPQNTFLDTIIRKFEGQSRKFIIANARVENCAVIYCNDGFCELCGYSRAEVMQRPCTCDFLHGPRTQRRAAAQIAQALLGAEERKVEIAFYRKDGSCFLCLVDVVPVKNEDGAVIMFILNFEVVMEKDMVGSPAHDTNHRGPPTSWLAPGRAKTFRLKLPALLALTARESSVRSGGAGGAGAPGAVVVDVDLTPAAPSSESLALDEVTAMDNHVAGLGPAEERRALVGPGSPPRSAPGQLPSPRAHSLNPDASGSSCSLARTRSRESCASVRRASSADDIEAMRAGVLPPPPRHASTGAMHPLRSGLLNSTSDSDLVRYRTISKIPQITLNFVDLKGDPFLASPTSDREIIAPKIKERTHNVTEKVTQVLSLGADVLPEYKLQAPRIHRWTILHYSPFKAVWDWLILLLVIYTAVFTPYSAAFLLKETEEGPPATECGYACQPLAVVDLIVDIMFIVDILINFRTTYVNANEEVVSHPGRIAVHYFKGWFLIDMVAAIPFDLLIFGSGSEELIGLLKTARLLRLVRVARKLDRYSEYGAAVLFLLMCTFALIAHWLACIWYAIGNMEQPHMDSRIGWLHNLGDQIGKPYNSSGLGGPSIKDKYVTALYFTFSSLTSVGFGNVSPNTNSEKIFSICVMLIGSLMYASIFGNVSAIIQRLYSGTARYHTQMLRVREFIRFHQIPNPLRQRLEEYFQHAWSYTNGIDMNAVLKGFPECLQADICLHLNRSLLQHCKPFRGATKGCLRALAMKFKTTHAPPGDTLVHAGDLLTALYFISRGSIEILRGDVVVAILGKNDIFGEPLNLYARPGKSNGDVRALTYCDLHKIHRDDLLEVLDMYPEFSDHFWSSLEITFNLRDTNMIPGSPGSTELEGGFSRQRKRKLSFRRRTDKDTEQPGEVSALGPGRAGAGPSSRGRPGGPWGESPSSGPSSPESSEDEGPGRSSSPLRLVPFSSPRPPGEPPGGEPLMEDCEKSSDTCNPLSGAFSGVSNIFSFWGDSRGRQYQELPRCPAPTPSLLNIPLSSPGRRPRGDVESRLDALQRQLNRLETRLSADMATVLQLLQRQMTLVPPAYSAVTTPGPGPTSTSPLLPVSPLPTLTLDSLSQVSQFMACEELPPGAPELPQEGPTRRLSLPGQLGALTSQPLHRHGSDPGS
Sequence of Luciferin 4-monooxygenase (Photinus pyralis) (P08659 whole entry, looked up): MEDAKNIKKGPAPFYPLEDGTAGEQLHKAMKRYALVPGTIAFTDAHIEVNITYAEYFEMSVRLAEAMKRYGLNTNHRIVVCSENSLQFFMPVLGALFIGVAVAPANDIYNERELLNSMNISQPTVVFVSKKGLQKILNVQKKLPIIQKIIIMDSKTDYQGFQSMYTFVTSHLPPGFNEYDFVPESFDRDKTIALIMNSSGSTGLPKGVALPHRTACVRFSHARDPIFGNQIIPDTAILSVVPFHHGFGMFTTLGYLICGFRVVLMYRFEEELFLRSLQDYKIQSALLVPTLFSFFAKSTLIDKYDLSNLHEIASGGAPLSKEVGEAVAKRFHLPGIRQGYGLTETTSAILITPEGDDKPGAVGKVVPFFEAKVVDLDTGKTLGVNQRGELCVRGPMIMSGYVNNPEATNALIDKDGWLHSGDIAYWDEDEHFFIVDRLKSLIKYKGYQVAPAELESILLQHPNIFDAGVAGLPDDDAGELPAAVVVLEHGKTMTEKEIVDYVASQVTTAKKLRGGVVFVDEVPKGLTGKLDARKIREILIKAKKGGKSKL
Sequence of Glutaminase kidney isoform, mitochondrial (Homo sapiens) (O94925 whole entry, looked up, canonical isoform): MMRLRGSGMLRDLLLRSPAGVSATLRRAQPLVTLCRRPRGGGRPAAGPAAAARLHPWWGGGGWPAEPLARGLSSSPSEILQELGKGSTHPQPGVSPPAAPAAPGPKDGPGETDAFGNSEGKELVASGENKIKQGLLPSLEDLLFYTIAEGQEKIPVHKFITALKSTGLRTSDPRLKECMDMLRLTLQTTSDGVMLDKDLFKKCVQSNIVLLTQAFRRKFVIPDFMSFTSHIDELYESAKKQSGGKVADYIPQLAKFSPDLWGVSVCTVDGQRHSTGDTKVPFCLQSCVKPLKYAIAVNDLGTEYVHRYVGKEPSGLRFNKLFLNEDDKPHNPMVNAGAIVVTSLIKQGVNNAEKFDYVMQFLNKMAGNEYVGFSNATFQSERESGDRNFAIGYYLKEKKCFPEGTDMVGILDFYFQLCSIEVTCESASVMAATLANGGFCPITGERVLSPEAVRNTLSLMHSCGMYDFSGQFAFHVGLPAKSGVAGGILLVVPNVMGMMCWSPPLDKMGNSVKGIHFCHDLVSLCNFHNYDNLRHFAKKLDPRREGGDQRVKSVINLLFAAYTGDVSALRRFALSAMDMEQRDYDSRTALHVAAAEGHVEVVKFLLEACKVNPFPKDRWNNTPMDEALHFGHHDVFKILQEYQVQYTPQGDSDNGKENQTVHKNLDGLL

NC(=O)OCC(COC(N)=O)c1ccccc1
not listed: [7]
inactive: all other assays above

COC(=O)Nc1nc2ccc(C(=O)c3cccs3)cc2[nH]1
active: [7] 2.24 µM
inactive: all other assays above

CC(C)NCC(O)COc1ccc(CCOCC2CC2)cc1 (stereo not drawn)
not listed: [7]
inactive: all other assays above

CC(C)(C)C(=O)Oc1ccc(S(=O)(=O)Nc2ccccc2C(=O)NCC(=O)O)cc1
inactive: [1] | [2] | [4] | [7]

COc1ccc2c(c1)c(CC(=O)O)c(C)n2C(=O)c1ccc(Cl)cc1
inactive: [1] | [2] | [5] | [6]

O=C(c1ccc(F)cc1)C1CCN(CCn2c(=O)[nH]c3ccccc3c2=O)CC1
active: [1] 3.55 µM and 562 nM
inactive: all other assays above

NC(=O)NO
active: [5] 8.91 µM
not listed: [7]
inactive: all other assays above

CS(=O)(=O)CCNCc1ccc(-c2ccc3ncnc(Nc4ccc(OCc5cccc(F)c5)c(Cl)c4)c3c2)o1
not listed: [5] | [6]
inactive: all other assays above

NCCCCCC(=O)O
not listed: [7]
inactive: all other assays above

CC(CCc1ccc(O)cc1)NCCc1ccc(O)c(O)c1 (stereo not drawn)
inactive and 3.55 µM (active): [1]
not listed: [5]
inactive: all other assays above

Clc1ccc2nsnc2c1NC1=NCCN1
not listed: [7]
inactive: all other assays above

COc1cc2nc(N3CCN(C(=O)c4ccco4)CC3)nc(N)c2cc1OC
inactive: [1] | [2] | [5] | [6]

CCOC(=O)Nc1ccc(NCc2ccc(F)cc2)nc1N
active: [1] 14.1 µM | [5] 12.6 µM
not listed: [4]
inactive: all other assays above

CC12CC3CC(C)(C1)CC(N)(C3)C2
not listed: [7]
inactive: all other assays above

Cn1ccc2cc3c(cc21)CCN3C(=O)Nc1cccnc1
inactive: [1] | [4] | [6]
active: [2] 6.42 µM

COc1ccccc1N1CCN(CC(O)COc2cccc3ccccc23)CC1 (stereo not drawn)
inactive: [2] | [6]
active: [1] 3.16 µM and 794 nM

Nc1nc2c(ncn2COC(CO)CO)c(=O)[nH]1
not listed: [7]
inactive: all other assays above

NC12CC3CC(CC(C3)C1)C2
not listed: [4] | [7]
inactive: all other assays above

Clc1ccccc1C(c1ccccc1)(c1ccccc1)n1ccnc1
active: [1] 10 µM and 11.2 µM
not listed: [4]
inactive: all other assays above

COc1ccccc1OCC(O)CN1CCN(CC(=O)Nc2c(C)cccc2C)CC1 (stereo not drawn)
inactive: all assays above

OCCN(CCO)c1nc(N2CCCCC2)c2nc(N(CCO)CCO)nc(N3CCCCC3)c2n1
active: [4] 10.2 µM
not listed: [7]
inactive: all other assays above

CN1C(C(=O)Nc2ccccn2)=C(O)c2ccccc2S1(=O)=O
not listed: [7]
inactive: all other assays above

CN(C)c1nc(N(C)C)nc(N(C)C)n1
inactive: all assays above

O=c1c(O)c(-c2ccc(O)c(O)c2)oc2cc(O)cc(O)c12
not listed: [2] | [5]
inactive: all other assays above

Cc1cc(C(C)(C)C)c(O)c(C)c1CC1=NCCN1
active: [1] 11.2 µM
inactive: [2] | [3] | [4] | [6]

O=C1N(c2ccccc2)c2ccccc2C1(Cc1ccncc1)Cc1ccncc1
inactive: all assays above

CCOC(=O)c1ncn2c1CN(C)C(=O)c1cc(F)ccc1-2
not listed: [7]
inactive: all other assays above

NCCc1cnc[nH]1
not listed: [5]
inactive: all other assays above

COc1nc(C)nc(Cl)c1NC1=NCCN1
not listed: [7]
inactive: all other assays above

COc1cc2c(c(OC)c1OC)-c1ccc(OC)c(=O)cc1[C@@H](NC(C)=O)CC2
not listed: [4] | [7]
inactive: all other assays above

CC[N+](CC)(CC)CCOc1cccc(OCC[N+](CC)(CC)CC)c1OCC[N+](CC)(CC)CC
not listed: [6] | [7]
inactive: all other assays above

CC[C@@]1(O)C(=O)OCc2c1cc1n(c2=O)Cc2cc3c(CN(C)C)c(O)ccc3nc2-1
inactive: [2]
active: [4] 0.51 µM | [7] 15.8 µM

CN(CCOc1ccc(NS(C)(=O)=O)cc1)CCc1ccc(NS(C)(=O)=O)cc1
inactive: [2] | [3] | [4]

CN(C)C(=O)C(CCN1CCC(O)(c2ccc(Cl)cc2)CC1)(c1ccccc1)c1ccccc1
inactive: [2] | [5] | [6]

CC1COc2c(N3CCN(C)CC3)c(F)cc3c(=O)c(C(=O)O)cn1c23 (stereo not drawn)
inactive: [1] | [5] | [6]

CC(C(=O)O)c1cccc(C(=O)c2ccccc2)c1 (stereo not drawn)
inactive: [1] | [5] | [6]

CCCNCC(O)COc1ccccc1C(=O)CCc1ccccc1 (stereo not drawn)
active: [4] 25.6 µM
inactive: [2] | [6]

C[C@H]1c2cccc(O)c2C(O)=C2C(=O)[C@]3(O)C(O)=C(C(N)=O)C(=O)[C@@H](N(C)C)[C@@H]3[C@@H](O)[C@@H]21
inactive: [1] | [6]

O=C1c2c(O)ccc(O)c2C(=O)c2c(NCCNCCO)ccc(NCCNCCO)c21
active: [4] 0.346 µM | [5] 3.55 µM
inactive: [2] | [3] | [6]

CC#C[C@]1(O)CC[C@H]2[C@@H]3CCC4=CC(=O)CCC4=C3[C@@H](c3ccc(N(C)C)cc3)C[C@@]21C
inactive: [2] | [3] | [7]
active: [6] 21.3 µM

CNCCCC12CCC(c3ccccc31)c1ccccc12
inactive: [2] | [5] | [6]
active: [3] 32.2 µM | [4] 32.2 µM

O=C1Cc2cc(CCN3CCN(c4nsc5ccccc45)CC3)c(Cl)cc2N1
inactive: [2] | [5] | [6]

CN(C)CCCN1c2ccccc2CCc2ccc(Cl)cc21
active: [3] 20.3 µM
inactive: [2] | [5] | [6]

CCCCc1oc2ccccc2c1C(=O)c1cc(I)c(OCCN(CC)CC)c(I)c1
inactive: [2] | [5] | [6]
active: [3] 32.2 µM | [4] 28.7 µM

Cc1cnc(C(=O)NCCc2ccc(S(=O)(=O)NC(=O)NC3CCCCC3)cc2)cn1
inactive: [2] | [3] | [4] | [6]

CN1CCN2c3ccccc3Cc3ccccc3C2C1 (stereo not drawn)
not listed: [1] | [6]
inactive: all other assays above

CCN1CCCC1CNC(=O)c1cc(S(=O)(=O)CC)c(N)cc1OC (stereo not drawn)
inactive: [2] | [5] | [6]

COc1ccc(C2CNC(=O)C2)cc1OC1CCCC1 (stereo not drawn)
inactive: [1] | [5] | [6]

CCc1cccc2c3c([nH]c12)C(CC)(CC(=O)O)OCC3 (stereo not drawn)
inactive: [1] | [5] | [6]

Cc1cc(C(C)(C)C)cc(C)c1CC1=NCCN1
not listed: [1] | [7]
inactive: all other assays above

CN1C2CCC1CC(OC(=O)C(CO)c1ccccc1)C2 (stereo not drawn)
inactive: [5] | [6]

COc1ccc(CCN(C)CCCC(C#N)(c2ccc(OC)c(OC)c2)C(C)C)cc1OC (stereo not drawn)
inactive: [2] | [3] | [4] | [5]

CCC1(C)CC(=O)NC1=O (stereo not drawn)
inactive: [1] | [6]

CN1CCC(=C2c3ccccc3CC(=O)c3sccc32)CC1
inactive: [2] | [6]

O=C(C1CCCCC1)N1CC(=O)N2CCc3ccccc3C2C1 (stereo not drawn)
inactive: [1] | [5] | [6]

CN1CCN(CCCN2c3ccccc3Sc3ccc(Cl)cc32)CC1
inactive: [2] | [6]

CN1CCC(=C2c3ccccc3C=Cc3ccccc32)CC1
inactive: [2] | [5] | [6]

CN(C)C(=N)N=C(N)N
inactive: [2] | [3] | [4]

COc1cc2nc(N(C)CCCNC(=O)C3CCCO3)nc(N)c2cc1OC (stereo not drawn)
inactive: [1] | [5] | [6]
